# High-throughput results deposited in PubChem by National Center for Advancing Translational Sciences (NCATS).
# Sfp PPTase inh: blocks B. subtilis Sfp PPTase activity | Biochemical Sfp PPTase activity, qHTS | 3.5% of 310,000 active | Q9F4F7 | Potency, µM, without a hit: largest response in the series, negative = inhibition, most hits filed as inhibitors;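 further: the enzyme is Sfp with the accession as filed and its product quenches rhodamine fluorescence; 0% = enzyme reaction without inhibitor and -100% = no enzyme wells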
#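 Reaction rates are the 30-min fluorescence difference (ex 525, em 598 nm) in wells containing 15 nM Sfp, 5 uM rhodamine-CoA and 12.5 uM BHQ-2-YbbR at pH 7.6 with 10 mM MgCl2.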
# L3MBTL1 block: blocks human L3MBTL1; AlphaScreen L3MBTL1–H3K9me1 peptide binding; AID 485360; Potency, µM (titrated, usually from 57.1 µM), without a hit: top-dose activity, negative = inhibition, most hits filed as inhibitors; 0.66% of 230,000 active; further: on the % scale 0 is the no-effect control and ±100 the full control effect; nearly all actives have a fitted effect of over 60% in size
#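 Displacement of a biotinylated histone H3(1-15) peptide monomethylated at Lys9 (75 nM) from L3MBTL1 (50 nM) was measured by AlphaScreen after a 30 min room-temperature compound incubation; cefsulodin titration served as intraplate control.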
# HP1b chromo inh: blocks HP1-beta chromodomain binding to methylated histone tails | Potency, µM (highest dose often 114 µM), inactives show at the top dose activity change, negative = inhibition, actives largely listed as inhibitors | AID 540317 | AlphaScreen HP1-beta / biotin-H3K9me3 peptide binding | P83916 | 0.56% of 390,000 active; further: nearly all actives have a fitted effect of over 70% in size
#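 Compound inhibition of the preformed complex between 50 nM HP1-beta and 50 nM biotinylated H3K9me3 peptide was read by AlphaScreen. Buffer was PBS pH 7.4 with 0.01% Tween-20. Incubations ran 30 min at room temperature, with 10 ug/mL donor/acceptor beads.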
# BAZ2B inh: blocks human BAZ2B. AlphaScreen BAZ2B-H3K14Ac peptide displacement. Potency, µM (series often up to 114 µM), for the others: top-dose activity change, negative = inhibition, usual class: inhibitors. 4.4% of 360,000 active; further: on the % scale 0 is the no-effect control and ±100 the full control effect; nearly all actives have a fitted effect of over 60% in size
#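 Multi-concentration screen (max 110 uM) measuring displacement of acetylated histone H3 peptide from BAZ2B by AlphaScreen, using 50 nM protein, 50 nM peptide and 10 ug/mL streptavidin donor plus Ni-chelate acceptor beads.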
# JMJD2A Tudor: JMJD2A Tudor domain (human) inhibition | AlphaScreen JMJD2A-Tudor / H3K4me3 peptide binding | Potency, µM (highest dose often 114 µM), inactives show top-dose activity change, negative = inhibition, most hits filed as inhibitors | 4.4% of 390,000 active | AID 504339; further: on the % scale 0 is the no-effect control and ±100 the full control effect; nearly all actives have a fitted effect of over 50% in size
# Target sequence (O75164 whole entry, looked up, the tested form may be a part): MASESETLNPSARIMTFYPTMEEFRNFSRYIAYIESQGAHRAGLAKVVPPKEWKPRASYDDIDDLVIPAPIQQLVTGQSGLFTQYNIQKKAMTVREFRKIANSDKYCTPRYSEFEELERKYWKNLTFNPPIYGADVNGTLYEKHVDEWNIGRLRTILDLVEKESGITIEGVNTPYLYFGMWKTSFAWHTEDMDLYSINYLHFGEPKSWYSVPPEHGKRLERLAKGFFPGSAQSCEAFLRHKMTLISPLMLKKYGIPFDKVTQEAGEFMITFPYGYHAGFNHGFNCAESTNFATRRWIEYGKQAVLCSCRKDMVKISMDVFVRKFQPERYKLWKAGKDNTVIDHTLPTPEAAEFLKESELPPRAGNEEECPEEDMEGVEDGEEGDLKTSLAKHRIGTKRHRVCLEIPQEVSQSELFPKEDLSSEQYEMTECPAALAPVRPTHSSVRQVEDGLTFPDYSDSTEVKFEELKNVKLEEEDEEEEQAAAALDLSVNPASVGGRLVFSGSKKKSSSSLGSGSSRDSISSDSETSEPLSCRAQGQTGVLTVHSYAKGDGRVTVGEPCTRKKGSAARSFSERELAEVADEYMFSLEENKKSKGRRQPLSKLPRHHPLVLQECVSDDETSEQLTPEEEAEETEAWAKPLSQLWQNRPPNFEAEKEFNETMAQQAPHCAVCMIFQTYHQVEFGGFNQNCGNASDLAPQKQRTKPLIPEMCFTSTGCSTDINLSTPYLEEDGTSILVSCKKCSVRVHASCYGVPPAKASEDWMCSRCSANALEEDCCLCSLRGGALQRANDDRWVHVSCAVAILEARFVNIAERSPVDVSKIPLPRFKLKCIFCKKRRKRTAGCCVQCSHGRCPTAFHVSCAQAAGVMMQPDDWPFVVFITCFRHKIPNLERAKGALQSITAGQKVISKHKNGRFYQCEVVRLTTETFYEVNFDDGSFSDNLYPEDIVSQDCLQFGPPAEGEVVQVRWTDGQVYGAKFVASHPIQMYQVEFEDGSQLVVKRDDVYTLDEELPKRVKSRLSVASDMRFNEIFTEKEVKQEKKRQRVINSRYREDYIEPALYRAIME
# G9a block: G9a (human) methyltransferase inhibition; G9a H3K9 monomethylation, AlphaScreen, 2 h; Potency, µM (highest dose often 102 µM), for the others: top-dose activity, negative = inhibition, hits mostly inhibitors; 8.8% of 350,000 active; further: on the % scale 0 is the no-effect control and ±100 the full control effect; nearly all actives have a fitted effect of over 75% in size
#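 Step 1: enzyme (final 20 nM) with compound, 15 min RT. Step 2: substrate peptide 500 nM and SAM 20 uM, 2 h RT. Step 3: anti-H3K9me1 antibody and AlphaScreen beads, 10 min, then plate read.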
# Active calls of the source: *; u = inconclusive; x = no result given; ! = repeats disagree; [ ] = another dose, or the depositor's remark. Sampled rows, rich in hits. Any-hit rate of the full collection: about 12%. The call rests on the fitted dose curve; in most records, active means well fitted curve in the direction sought with a large enough effect; inconclusive means small, poorly fitted or top-dose-only effect, or another doubt; inactive means no such curve, though single readings can be large; an effect the other way counts as inactive or inconclusive. Potency means the concentration at half of the fitted maximal effect.
SMILES,Sfp PPTase inh,L3MBTL1 block,HP1b chromo inh,BAZ2B inh,JMJD2A Tudor,G9a block
COc1ccc(C(=O)N(Cc2ccc(N(C)C)cc2)CC2CCCO2)cc1 (centres undefined),x,x,21%,u,u,11µM*
COC(=O)/C(C#N)=C/c1c(N2CCCCCC2)nc2c(C)cccn2c1=O,-13%,x,-1%,23%,-33%,36%
CCc1cc(-c2[nH]ncc2-c2ccc(OC)cc2)c(O)cc1O,16%,x,-14%,u,u,12%[2.33 µM]
COc1ccc(NC(=O)c2ccc3c(SCC(=O)O)c4c(nc3c2)CCCC4)cc1Cl,3%,2%,x,-34%,x,u
O=C(Nc1cccc(NC(=O)c2cc([N+](=O)[O-])ccc2Cl)n1)c1cc([N+](=O)[O-])ccc1Cl,x,x,12%,x,u,x
CCN(C(=O)c1ccc2c(c1)N(Cc1cccc(Cl)c1)C(=O)c1ccccc1S2=O)c1ccccc1 (centres undefined),x,x,1%,-8%,-16%,-27%[59 µM]
N#Cc1ccccc1OCC(=O)OCC(=O)c1ccc2c(c1)NC(=O)CO2,7%,6%,32%,6%,3%,50µM*
COc1ccc(CCN(C)C(=O)C2CCN(Cc3cccc(OC)c3OC)CC2)cc1OC,-28%,11%,-16%,u,3.2µM*,x
Cc1nn(C)c2c1c(-c1ccccc1)cc(=O)n2Cc1ccc(F)cc1,x,x,123%,37%,34%,44%[59 µM]
COc1cccc(Nc2ncc3nc(CCc4ccccc4)c(=O)n(CCC#N)c3n2)c1,4%,x,x,x,x,12%[12.7 µM]
CN(C)C(=O)Nc1ccc(Oc2ccc(Cl)cc2)cc1,9%,x,x,x,x,x
COc1ccc2c(c1)c1c(c(=O)n(-c3ccc(OC)c(OC)c3)c(=O)n1Cc1ccccc1C)n2C,x,x,39%,-2%,3%,8%[59 µM]
Cc1ccccc1S(=O)(=O)/N=C(/c1ccccc1)N1CCOCC1,3%,8%,-9%,-8%,32µM*,x
NC(N)=NCCC[C@@H](N)C(=O)NCC(=O)N[C@@H](CC(=O)O)C(=O)N[C@@H](Cc1c[nH]c2ccccc12)C(=O)O,9%,x,x,x,x,x
Cc1ccccc1OCC(=O)NCC(=O)OCC(=O)c1ccc(Br)cc1,x,x,13%[57 µM],x,-12%[57.1 µM],x
CSC1=N/C(=C\c2ccc(C)o2)C(=O)S1,u,28µM*,-66%,45µM*,u,13µM*
CCN(CC)c1ccc(C(=O)NC(=S)N2CCN(Cc3ccc4c(c3)OCO4)CC2)cc1,3%,u,-20%,u,u,40µM*
COc1cc(-c2noc(C)c2C#CC2(N)CCCCC2)cc(OC)c1OC,-14%,0%,24%,u,-24%,14µM*
O=c1[nH]c(Cc2ccc(F)cc2)nc2scc(-c3ccc(F)cc3)c12,-79%,11%,u,3%,u,3.5µM*
O=C(NCc1ccccc1Cl)c1cc2c(s1)-c1ccccc1SC2,x,x,50%,3%,0%,15%[59 µM]
O=S(=O)(NCc1ccccc1)c1ccc2ccccc2c1,2%,x,38%,6%,12%,4%
COc1cc(/C=C2/C(=O)NN(c3ccccc3)C2=O)cc(Br)c1O,-11%,x,-24%,u,u,40µM*
CCCCc1nn2c(=O)cc(COC(=O)c3ccc(NC(=O)C(CC)CC)cc3)nc2s1,x,x,30%,-10%,-5%,11%[12.7 µM]
C#CCOCCOCCOCCNc1nc(N2CCN(C(=O)[C@H](CCCCN)n3cc([C@@H](N)C(C)CC)nn3)CC2)nc(N2CCN(C(=O)[C@H](Cc3ccc(O)cc3)n3cc([C@@H](N)CC(C)C)nn3)CC2)n1 (some centres undefined),8%,-7%,26%,79µM*,u,u
COc1ccc(Nc2nc(Cl)nc(N3CCN(c4ccc(OC)cc4)CC3)n2)cc1,3%,u,x,8.9µM*,x,u
SMILES,Sfp PPTase inh,L3MBTL1 block,HP1b chromo inh,BAZ2B inh,JMJD2A Tudor,G9a block
Cn1c(/C=C/c2ccccc2)nc2ccccc21,10%,43%,53%,14%,33%,5%
Cc1cc2oc3c(c(=O)c2cc1C)C(c1ccc(C(C)C)cc1)N(CCCN1CCOCC1)C3=O (centres undefined),-16%,22%,13%,10%,u,50µM*
Cc1ccc2[nH]c(=O)c(C(c3nnnn3C3CCCC3)N(Cc3cccnc3)Cc3ccco3)cc2c1 (centres undefined),-12%,-1%,0%,-35%,u,-44%
O=C(COC(=O)CCc1c[nH]c2ccccc12)NCc1ccccc1,11%,-13%,-4%,u,-31%,-2%[59 µM]
Cc1ccc(C(=O)O)cc1Nc1nc2ccccc2n2nnnc12,x,x,1%,u,32µM*,5%[59 µM]
COC(=O)c1c(NC(C)=O)sc(C(=O)Nc2ccccc2F)c1C,71µM*,-4%,-14%,-5%,u,x
Cc1cccc(N(C(=O)c2snc(C(N)=O)c2N)C(C(=O)NCC2CCCO2)c2ccc(N(C)C)cc2)c1C (centres undefined),-8%,x,-10%,28µM*,-27%,50µM*
COCCNC(=O)Cn1cc(S(=O)(=O)Cc2ccccc2Cl)c2ccccc21,x,x,32%,25%,-8%,19%[59 µM]
c1ccc(CNC2=NCCCCC2)cc1,8%,6%,29%,21%,-4%,23%
Cc1nnc2sc(-c3ccncc3)nn12,-3%,0%,35%,-30%,-12%,11%[59 µM]
CCCCC(CC(O)COCCC)c1n[nH]c(=S)n1-c1ccccc1 (centres undefined),u,-1%,40%,-1%,16µM*,15%[0.501 µM]
O=S(=O)(NCC(c1ccco1)N1CCN(c2ccc(F)cc2)CC1)c1cc(F)ccc1F (centres undefined),x,x,17%,8%,u,34%[59 µM]
COc1ccc(Cl)cc1N/C(N)=N/c1nc(C)cc(=O)[nH]1,-13%,4%,24%,-12%,u,20µM*
CC(C)c1ccc(NC(=S)Nc2cccc3ccccc23)cc1,-2%,x,-14%,u,u,u
CO/N=C(\C)CCN1CCc2nc(-c3ccccc3)c(-c3ccccc3)cc2C1,3%,x,x,x,x,x
O/N=C\c1ccc(-c2ccccc2)o1,-5%,5%,21%,-4%,-1%,1%
CC(=O)N(C)c1ccc(N=Cc2cc3c(cc2[N+](=O)[O-])OCO3)cc1,x,x,-8%,x,-21%,x
COc1ccccc1NC(=S)NNC(=S)Nc1ccc(OC(F)F)cc1,-27%,3%,u,-38%,79µM*,1µM*
O=C(O)CCCCCN1C(=O)/C(=C\c2ccc(-c3ccc(Cl)cc3)o2)SC1=S,6.3µM*,x,40µM*,u,32µM*,u
CCN(CC)CCNC(=O)c1ccc2c(c1NCCO)C(=O)c1ccccc1C2=O,-13%,-25%,u,40µM*,u,40µM*
O=C(CSc1nc2c([nH]c3ccccc32)c(=O)n1-c1cccc(Cl)c1)c1ccccc1,x,x,29%[57 µM],1%,-1%,14%[59 µM]
CC(=O)NC1=NN(C(C)=O)C(C)(c2ccccc2)S1 (centres undefined),9%,32µM*,9%,45µM*,-2%,u
Cc1cc(Cl)ccc1Oc1ncnc2onc(C)c12,0%,-2%[11.4 µM],28%,-10%,-25%,2%
